Assay results as given in PubChem BioAssay (NCATS).
“And” between values parts separate entries of the source, which are not always exact repeats. Equal values may be shown once. Results filed as inconclusive are left out. The source holds several records for some structures; these can differ, active in one and inactive in another. The source made the active and inactive calls. Unless noted, calls follow the shape of the dose curve; as a rule, active = well fitted curve in the direction sought with a large enough effect; inconclusive = small, poorly fitted or top-dose-only effect, or another doubt; inactive = no such curve, though single readings can be large; an effect the other way counts as inactive or inconclusive.

What was measured:
PA-1 = assay: Primary qHTS to identify gynecologic anti-cancer compounds using libraries of approved drugs and bioactive compounds (AID 1345084); conditions: Gynecologic cancer cell panel viability, ATPlite luminescence, 48 h; series mostly up to 57.5 µM; also: nearly all actives have a fitted effect of over 55% in size; also: potency is read from the fitted curve at half-maximal effect; as to activity change, negative = cytotoxicity: % is scaled to controls: 0 for no effect and ±100 for the full control effect
Method in brief: (§1)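 Cells, 1,000 per well, were allowed to settle for 16 h at 37 C before compound addition. Five concentrations were tested for 48 h, and viability was read by ATPlite luminescence after 15 min at room temperature.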

SKOV3 = assay: as above; conditions: Gynecologic cancer cell panel viability, ATPlite luminescence, 48 h; series mostly up to 57.5 µM
Method in brief: as §1

Tov-21-G = assay: as above; conditions: Gynecologic cancer cell panel viability, ATPlite luminescence, 48 h; series mostly up to 57.5 µM
Method in brief: as §1

Tov112D = assay: as above; conditions: Gynecologic cancer cell panel viability, ATPlite luminescence, 48 h; series mostly up to 57.5 µM
Method in brief: as §1

[1] = Drug repurposing screens with cells derived from glioblastoma tumor samples (AID 1345199); conditions: GBM patient neurospheres viability, ATP luminescence, 48 h; also: nearly all actives have a fitted effect of over 40% in size; also: potency is read from the fitted curve at half-maximal effect; as to activity, negative = cell killing: % is scaled to controls: 0 for no effect and ±100 for the full control effect
Method in brief: (§2)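 Primary testing used CD133+ neurospheres from four GBM patients, seven concentrations, 48 h exposure and ATP-based viability; confirmation added three slower-growing patient lines.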

astro = assay: as above; conditions: viability, ATP luminescence, 48 h; series mostly up to 45.9 µM
Method in brief: as §2

[2] = biological target: Nuclear receptor subfamily 1 group I member 2 (Rattus norvegicus) (UniProt Q9R1A7); assay: qHTS assay for small molecule activators of the rat pregnane X receptor (rPXR) signaling pathway (AID 651751; call rule not given here; also: 0% is about no effect); conditions: rPXR reporter cells, luciferase (One-Glo), 24 h
Sequence of Nuclear receptor subfamily 1 group I member 2 (Rattus norvegicus) (Q9R1A7 whole entry, looked up): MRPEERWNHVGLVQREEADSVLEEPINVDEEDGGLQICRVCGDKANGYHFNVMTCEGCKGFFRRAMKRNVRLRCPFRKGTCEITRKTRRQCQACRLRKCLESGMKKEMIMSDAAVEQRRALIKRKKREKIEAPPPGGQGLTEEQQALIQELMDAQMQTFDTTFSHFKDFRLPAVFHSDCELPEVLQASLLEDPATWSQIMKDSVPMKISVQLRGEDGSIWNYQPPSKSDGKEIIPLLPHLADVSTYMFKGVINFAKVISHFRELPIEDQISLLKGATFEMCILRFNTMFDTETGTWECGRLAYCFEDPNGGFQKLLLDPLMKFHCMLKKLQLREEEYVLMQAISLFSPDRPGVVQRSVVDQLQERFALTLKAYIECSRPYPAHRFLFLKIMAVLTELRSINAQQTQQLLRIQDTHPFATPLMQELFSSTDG

OV90 = assay: Primary qHTS to identify gynecologic anti-cancer compounds using libraries of approved drugs and bioactive compounds (AID 1345084); conditions: Gynecologic cancer cell panel viability, ATPlite luminescence, 48 h; series mostly up to 57.5 µM; also: nearly all actives have a fitted effect of over 55% in size; also: potency is read from the fitted curve at half-maximal effect; as to activity change, negative = cytotoxicity: % is scaled to controls: 0 for no effect and ±100 for the full control effect
Method in brief: as §1

[3] = qHTS assay to identify inhibitors of the type 1 interferon - major histocompatibility complex class I in skeletal muscle: Counter screen cell viability and HiBit confirmation (AID 1347412); conditions: iHSKM muscle cells + IFN-b, HiBiT or CellTiter-Glo, 24 h; Potency: HiBiT; Viability, at 45.9 µM (top of the series); also: nearly all actives have a fitted effect of over 60% in size; also: potency is read from the fitted curve at half-maximal effect
Method in brief: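 After 24 h with human IFN-beta (4 ng/ml) and compound titrations (top 46 uM final, 1:3, 12 points), HLA-B HiBit myoblasts were lysed for either Nano-Glo HiBiT luminescence or CellTiter Glo viability on paired plates.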

[4] = qHTS assay for small molecule activators of the human pregnane X receptor (PXR) signaling pathway (AID 720659; call rule not given here; also: 0% is about no effect); conditions: DPX-2 HepG2 CYP3A4-luciferase, 24 h; series mostly up to 92.3 µM
[5] = at 45.9 µM (top of the series), tumour line B
[6] = at 45.9 µM (top of the series), tumour line D
[7] = at 46.1 µM (top of the series), tumour line C
[8] = at 20 µM (top of the series), tumour line C
[9] = at 21.2 µM (top of the series), tumour line B
[10] = at 21.2 µM (top of the series), tumour line D

NS(=O)(=O)c1cc2c(cc1Cl)NC=NS2(=O)=O
inactive: Potency (PA-1) | Potency (SKOV3) | Potency (Tov-21-G) | Potency (Tov112D) | activity, negative = cell killing [1, 5] -4.14% | activity, negative = cell killing [1, 6] -10.8% | activity, negative = cell killing [1, 7] 23.2% | Potency (astro) | max response [2] -2.2%

CS(=O)(=O)c1cccc(CNc2nc(Nc3ccc4c(c3)CCC(=O)N4)ncc2C(F)(F)F)c1
active: Potency [3] 11.1 µM
inactive: Potency (OV90) | Potency (Tov112D)

N#Cc1ccc(C(c2ccc(C#N)cc2)n2cncn2)cc1
inactive: activity, negative = cell killing [1, 8] -3.52% | activity, negative = cell killing [1, 9] -10% | activity, negative = cell killing [1, 10] -7.94% | Potency (astro)

CCOC(=O)N1CCC(=C2c3ccc(Cl)cc3CCc3cccnc32)CC1
inactive: Potency (OV90) | activity, negative = cell killing [1, 5] -28.2% | activity, negative = cell killing [1, 7] -20.3%
active: Potency ([1]; tumour line A) 10 µM

COc1ccccc1[C@H](c1cccc2ccccc12)[C@@](C)(C#N)C(=O)N1CCC(c2cccc(C(F)(F)F)c2)CC1
inactive: Potency (OV90) | Potency (PA-1) | Potency (Tov-21-G) | Potency (Tov112D)

S=C(NCc1ccc2c(c1)OCO2)N1CCN(c2ncnc3c2oc2ccccc23)CC1
inactive: Potency (PA-1) | Potency (Tov-21-G) | Potency (Tov112D)

Nc1nc2ccc(OC(F)(F)F)cc2s1
inactive: Potency (OV90) | Potency (SKOV3) | activity, negative = cell killing [1, 7] 16.9% | Potency (astro)

CCC(C)(C)C(=O)O[C@H]1C[C@@H](C)C=C2C=C[C@H](C)[C@H](CC[C@@H]3C[C@@H](O)CC(=O)O3)[C@H]21
inactive: Potency (PA-1) | Potency (SKOV3) | Potency (Tov-21-G) | Potency (Tov112D) | activity, negative = cell killing [1, 8] -22.9% | activity, negative = cell killing [1, 9] -19.9%
active: Potency ([1]; tumour line A) 0.891 µM | Potency (astro) 3.55 µM

COc1c(Cl)cc2c([nH]c3cnccc32)c1NC(=O)c1cccnc1C
inactive: Potency (OV90) | Potency (PA-1) | Potency (Tov-21-G) | Potency (Tov112D) | Potency [3]

Cc1cc2c(C(C)C)c(O)c(O)c(C=O)c2c(O)c1-c1c(C)cc2c(C(C)C)c(O)c(O)c(C=O)c2c1O
inactive: Potency (Tov-21-G) | Potency (Tov112D) | Potency [3] | outcome [4]

CN1CCN(CCCN2c3ccccc3Sc3ccc(C(F)(F)F)cc32)CC1
inactive: Potency (Tov-21-G) | activity, negative = cell killing [1, 7] -24.2%
active: Potency (OV90) 11.2 µM | Potency (SKOV3) 14.1 µM | Potency ([1]; tumour line A) 2.51 µM | Potency ([1]; tumour line B) 15.8 µM | Potency ([1]; tumour line D) 6.31 µM | Potency (astro) 25.1 µM

Cc1ccccc1C(OCCN(C)C)c1ccccc1 (stereo not given)
inactive: Potency (PA-1) | Potency (SKOV3) | Potency (Tov-21-G) | Potency (Tov112D) | activity, negative = cell killing [1, 6] -29.5% | activity, negative = cell killing [1, 7] 0.923% and -8.9% | Potency (astro) | max response [2] 4.25%

CNC(=O)c1ccccc1Sc1ccc2c(/C=C/c3ccccn3)n[nH]c2c1
active: Potency (OV90) 11.2 µM | Potency (Tov-21-G) 11.2 µM | Potency (Tov112D) 8.91 µM | Potency (astro) 2 µM

CCCS(=O)(=O)Nc1ccc(F)c(C(=O)c2c[nH]c3ncc(Cl)cc23)c1F
inactive: Potency (OV90) | Potency (Tov112D)

Nc1nc2[nH]cc(CCc3ccc(C(=O)N[C@@H](CCC(=O)O)C(=O)O)cc3)c2c(=O)[nH]1
inactive: activity, negative = cell killing [1, 5] -23.6% | activity, negative = cell killing [1, 6] -14.3% | Potency (astro)
active: Potency ([1]; tumour line A) 0.251 µM

CC1(C)CNc2cc(NC(=O)c3cccnc3NCc3ccncc3)ccc21
inactive: Potency (PA-1) | Potency (SKOV3) | Potency (Tov-21-G) | Potency (Tov112D)

O=C(NOC[C@H](O)CO)c1ccc(F)c(F)c1Nc1ccc(I)cc1F
inactive: Potency (PA-1) | Potency (SKOV3) | Potency (Tov112D)
active: Potency (astro) 0.447 µM

CC[C@H](Nc1ncnc2nc[nH]c12)c1nc2cccc(F)c2c(=O)n1-c1ccccc1
inactive: activity change, negative = cytotoxicity (OV90) -4.59% [at 11.6 µM] | activity change, negative = cytotoxicity (PA-1) 0.976% [at 11.6 µM] | activity change, negative = cytotoxicity (Tov-21-G) -9.1% [at 11.6 µM] | activity change, negative = cytotoxicity (Tov112D) -0.869% [at 11.6 µM]

O=C(Nc1cccnc1)N1CCC(Cc2cccc(Oc3ccc(C(F)(F)F)cn3)c2)CC1
inactive: Potency (PA-1)

NCCc1ccc(O)c(O)c1
inactive: Potency (OV90) | Potency (PA-1) | Potency (Tov-21-G) | Potency (Tov112D) | activity, negative = cell killing [1, 5] -2.97% | activity, negative = cell killing [1, 6] 1.17% | activity, negative = cell killing ([1]; at 46 µM (top of the series), tumour line A) -12.4% | activity, negative = cell killing [1, 7] 13.2% | Potency (astro)

Nc1ccc(S(=O)(=O)Nc2ccnn2-c2ccccc2)cc1
inactive: Potency (OV90) | Potency (PA-1) | Potency (Tov-21-G) | Potency (Tov112D) | activity, negative = cell killing [1, 8] -5.82% | activity, negative = cell killing [1, 9] -5.49% | activity, negative = cell killing [1, 10] -1.62% | activity, negative = cell killing ([1]; at 21.3 µM (top of the series), tumour line A) -21.3% | Potency (astro)
